Results: ChEMBL document CHEMBL1156829
The full ranking holds about 5,400 compounds; the median of “IFI” is about 2, and the highest 2% start at about 22. The full list was thinned out, with the highest values kept by preference.

Test: NOVARTIS: Inhibition Frequency Index (IFI) - the number of HTS assays where a compound showed > 50% inhibition/induction, expressed as a percentage of the number of assays in which the compound was tested.
Format: functional

| SMILES | IFI [%] |
| --- | --- |
| C=CC1CN2CCC1CC2C(OC(=O)c1ccco1)c1ccnc2ccccc12 (stereo not given) | 0 |
| CNC1CC2OC(C)(C1OC)n1c3ccccc3c3c4c(c5c6ccccc6n2c5c31)C(=O)NC4O (stereo not given) | 28.6 |
| C=CC1CN2CCC1CC2C(OC(=O)C1CC1)c1ccnc2ccccc12 (stereo not given) | 0 |
| CC=C[C@H]1O[C@@](O)([C@@H](C)C(O)C(C)[C@H]2OC(=O)C(OC)=CC(C)=C[C@@H](C)[C@H](O)C(CC)[C@@H](O)[C@H](C)CC(C)=CC=C[C@@H]2OC)C[C@@H](O[C@H]2C[C@@H](O)[C@H](OC(N)=O)[C@@H](C)O2)[C@@H]1C (stereo not given in full) | 17.5 |
| CC(=O)OC1(C)CC(C)C(=O)C(C(O)CC2CC(=O)NC(=O)C2)C1 (stereo not given) | 22.6 |
| O=C(Nc1ccc(Oc2ccc(OC(F)(F)F)cc2)cc1)C1CC1 | 1.57 |
| C=CC1(O)CN2CCC1CC2[C@@H](O)c1ccnc2ccc(OC)cc12 (stereo not given in full) | 3.57 |
| COc1ccc(C=NNc2ccnc3cc(Cl)ccc23)cc1 | 4.8 |
| COc1cc2c(cc1O)CC[n+]1cc3c(OC)c(OC)ccc3cc1-2 | 0 |
| COC(=O)[C@]1(C)CC[C@]2(C)CC[C@]3(C)C4=CC=C5C(=CC(=O)C(O)=C5C)[C@]4(C)CC[C@@]3(C)[C@@H]2C1 | 21.4 |
| CC[C@H]1CN2CCc3cc(OC)c(OC)cc3[C@@H]2C[C@@H]1C[C@H]1NCCc2cc(OC)c(OC)cc21 | 23.8 |
| Cc1cc(N(C)C)cc(C)[n+]1OC(=O)N(c1ccccc1)c1ccccc1 | 16.7 |
| Oc1ccccc1C=Nc1ccccc1[Te]c1ccccc1N=Cc1ccccc1O | 8.21 |
| CC[C@H]1CN2CCc3cc(OC)c(OC)cc3[C@@H]2C[C@@H]1C[C@@H]1NCCc2cc(OC)c(OC)cc21 | 37 |
| CC[C@H]1CN2CCc3cc(OC)c(OC)cc3[C@@H]2C[C@@H]1C[C@H]1NCCc2cc(O)c(OC)cc21 | 32.3 |
| COC1=CC(C)=C[C@@H](C)[C@@H](O)[C@H](C)CC(C)=CC=C[C@H](OC)[C@@H](C(C)C(O)[C@H](C)[C@@]2(O)C[C@@H](O)[C@H](C)[C@@H](C(C)C)O2)OC1=O (stereo not given in full) | 19.6 |
| CC1=CC[C@@H](/C(C)=C/c2csc(C)n2)OC(=O)C[C@H](O)C(C)(C)C(=O)[C@H](C)[C@@H](O)[C@@H](C)CCC1 | 5.66 |
| CC(C)[C@@]1(NC(=O)[C@@H]2C[C@@H]3c4cccc5[nH]cc(c45)C[C@H]3N(C)C2)O[C@@]2(O)[C@@H]3CCCN3C(=O)[C@H](CC3CCCCC3)N2C1=O | 9.52 |
| CC[C@@H]1CN2CC[C@H]1C[C@H]2[C@H](O)c1ccnc2ccc(OC)cc12 | 1.32 |
| C=C[C@H]1CN2CC[C@H]1C[C@@H]2[C@@H](OC(=O)C(C)C)c1ccnc2ccccc12 | 1.67 |
| C=C[C@H]1CN2CC[C@H]1C[C@H]2[C@H](OC(=O)c1cccc([N+](=O)[O-])c1)c1ccnc2ccccc12 | 0.926 |
| CCC1CN2CCc3cc(OC)c(OC)cc3C2CC1CC1NCCc2cc(OC)c(OC)cc21 (stereo not given) | 33.3 |

| SMILES | IFI [%] |
| --- | --- |
| CC[C@H]1CN2CC[C@@H]1C[C@@H]2[C@@H](O)c1ccnc2ccc(OC)cc12 | 2.16 |
| Cc1nc2c(=O)n(C)c(=O)nc-2n(C)n1 | 25 |
| CCc1cc2c(cc1-c1csc(NC(=N)N)n1)C(C)(C)CCC2(C)C | 5.16 |
| CCN1CCC(N2CCC(n3c(Cc4ccccc4OC)nc4cc(F)ccc43)CC2)CC1 | 1.7 |
| Cc1ccc(CN2C3CCCC2CC(NC(=O)Nc2cccc(F)c2)C3)cc1 (stereo not given) | 1.32 |
| COc1cc2c3c(c4cc(OC)c(OC)cc4c2cc1OC)CN1CCC[C@@H]1C3 | 5.26 |
| CCOC(=O)CN(N=O)C1=C(N2CC2)C(=O)c2ccccc2C1=O | 30.8 |
| C=CC1CN2CCC1CC2[C@H](c1ccnc2ccccc12)S(=O)(=O)O (stereo not given in full) | 0 |
| C[C@@H]1C[C@@H]([C@H](O)CC2CC(=O)NC(=O)C2)C(=O)[C@@H](C)C1 | 19.7 |
| CC(=O)N(C1=C(N(C)C)C(=O)c2ccccc2C1=O)c1ccc(Cl)cc1 | 0 |
| CCN1C(=O)N(CC(N)=O)C(=O)C12CCN(Cc1ccc(N(C)c3ccccc3)cc1)CC2 | 3.85 |
| C=CC12CCN(CC1)C(C(O)c1ccnc3ccc(OC)cc13)C2 (stereo not given) | 0 |
| C[C@@H]1C[C@@H](C)C(=O)[C@@H](C(O)CC2CC(=O)NC(=O)C2)C1 (stereo not given in full) | 23.4 |
| CC(C)N1CC=C(c2c[nH]c3ccccc23)CC1 | 0 |
| CCC(C)(O)C(=O)O[C@H]1C(=O)OC2CC3C(C)=C[C@H](O)[C@@H](O)[C@]3(C)C3C24CO[C@]3(O)[C@H](O)[C@H](C)C14 (stereo not given in full) | 7.69 |
| CNCC(O)c1ccc(Cl)c(Cl)c1 (stereo not given) | 0 |
| Clc1cccc(CNC2CCN(CCc3ccccc3)CC2)c1 | 0.781 |
| C[C@H]1C[C@H](C)C(=O)[C@@H]([C@@H](O)CC2CC(=O)NC(=O)C2)C1 | 23.9 |
| CCCC[C@@H](C)C(O)[C@H]1C(=O)N[C@@H](CC)C(=O)N(C)CC(=O)N(C)[C@@H](CC(C)C)C(=O)N[C@@H](C(C)C)C(=O)N(C)[C@@H](CC(C)C)C(=O)N[C@@H](C)C(=O)N[C@@H](C)C(=O)N(C)[C@@H](CC(C)C)C(=O)N(C)[C@@H](CC(C)C)C(=O)N(C)[C@@H](C(C)C)C(=O)N1C (stereo not given in full) | 3.45 |
| O=C(CCl)Nc1ccc(Cl)cc1 | 3.54 |
| COc1cc(CN2CC3CC(C2)c2cccc(=O)n2C3)ccc1O (stereo not given) | 0 |
| OCCC1CN(Cc2cccc(Cl)c2)CCN1Cc1ccccc1 (stereo not given) | 7.69 |

| SMILES | IFI [%] |
| --- | --- |
| CC1CC(C)CC(C)C(O)C(C#N)=CC=CCC(C2CCCC2C(=O)O)OC(=O)CC(O)C(C)C1 (stereo not given) | 25.8 |
| Cc1c2ccccc2c(C)c2ccccc12 | 3.76 |
| OC1(c2ccc(Br)cc2)CCN(C2CCN(CCc3ccccc3)CC2)CC1 | 4.1 |
| COc1ccc(C(Cc2ccccc2)NC2CN3CCC2CC3)cc1 (stereo not given) | 0 |
| O=C(NNC(=O)c1csnn1)c1ccc(C(F)(F)F)cc1 | 3 |
| CC(=O)N(C1=C(N(C)C)C(=O)c2ccccc2C1=O)c1cccc(Cl)c1 | 7.14 |
| O=C1c2ccccc2-c2nc3nnnn3nc21 | 42.9 |
| CC1OC(=O)C(C(C)C)NC(=O)C(C(C)C)OC(=O)C(C(C)C)NC(=O)C(C)OC(=O)C(C(C)C)NC(=O)C(C(C)C)OC(=O)C(C(C)C)NC(=O)C(C)OC(=O)C(C(C)C)NC(=O)C(C(C)C)OC(=O)C(C(C)C)NC1=O (stereo not given) | 27.7 |
| CCCCCCCCCCCCn1ccc(=N)cc1 | 15.4 |
| NC(=O)Oc1ccc(Cc2ccccc2)cc1 | 0 |
| O=C(NNC(=O)c1csnn1)c1ccc(Cl)cc1 | 1 |
| Cn1ncnc2c(=O)n(C)c(=O)nc1-2 | 26.7 |
| CC(=O)N(C1=C(N(C)C)C(=O)c2ccccc2C1=O)c1cccc(F)c1 | 15.4 |
| CC1(C)CN=C(NCc2ccccc2Cl)S1 | 0 |
| CO/C(=C\C(N)=O)C(C)C(/C=C/c1csc(-c2csc(C(C)/C=C/C=C/C(C)C)n2)n1)OC (stereo not given) | 11.5 |
| CC(=O)N(C1=C(N(C)C)C(=O)c2ccccc2C1=O)c1ccc(F)c(F)c1 | 23.1 |
| c1ccc(CCNC2CCN(Cc3ccccc3)CC2)cc1 | 0 |
| Cc1nc2ccccc2c(=O)n1-c1ccc([N+](=O)[O-])cc1 | 0 |
| CC(=O)O[C@]1(C(C)=O)CCC2C3C=CC4=CC(=O)CC[C@]4(C)C3CC[C@@]21C (stereo not given in full) | 2.33 |
| CCC(C)N1CCN(Cc2cccc(OC)c2OC)CC1 (stereo not given) | 3.17 |
| CCn1nc(/C=C/c2ccccc2)nc2c(=O)n(C)c(=O)nc1-2 | 16.7 |
| c1ccc(-c2nn(-c3ccccc3)[n+](-c3ccccc3)n2)cc1 | 11.2 |

| SMILES | IFI [%] |
| --- | --- |
| Cc1nc(Oc2ccc3ccc(=O)oc3c2)c2c3c(sc2n1)CCCCC3 | 0 |
| C=CC1CN2CCC1C(C(O)c1ccnc3ccc(OC)cc13)C2 (stereo not given) | 2.29 |
| COc1ccc(NC2=C(N3CCCCC3)C(=O)c3ccccc3C2=O)cc1 | 18.7 |
| CCN(CC)S(=O)(=O)c1ccc(C(=O)c2c(C)c(C(=O)C(F)(F)F)c3ccccn23)cc1 | 3.12 |
| COc1ccc(C[C@H]2NC[C@H](O)[C@H]2OC(C)=O)cc1 | 33.6 |
| Nc1ccc(C(=O)NN=Cc2cccc([N+](=O)[O-])c2)cc1 | 0 |
| CN1CCN(c2nc(Cl)nc3[nH]cnc23)CC1 | 0.699 |
| COc1ccc(Cn2cccc(C(=O)Nc3ccc(OC)cc3)c2=O)cc1 | 5.26 |
| O[C@@]1(c2cc3ccccc3s2)CN2CCC1CC2 | 1.63 |
| COc1ccccc1N1CCN(Cc2cc(C)c(C)cc2O)CC1 | 2.94 |
| Cc1n(-c2ccccc2)c2c([n+]1C)C(=O)c1ccccc1C2=O | 33.3 |
| C/C(=C\c1csc(C)n1)[C@@H]1C[C@@H]2O[C@@H]2CCC[C@H](C)C(O)[C@@H](C)C(=O)C(C)(C)[C@@H](O)CC(=O)O1 (stereo not given in full) | 6.9 |
| COc1ccccc1-n1c(/C=C/c2cc(Br)ccc2O)nc2ccccc2c1=O | 8.06 |
| CC(Cc1ccccc1)NCc1ccccc1O (stereo not given) | 3.12 |
| CC=C[C@H]1O[C@@](O)([C@H](C)C(O)C(C)[C@@H]2OC(=O)C(OC)=CC(C)=C[C@H](C)[C@H](O)[C@H](CC)[C@H](O)C(C)CC(C)=CC=C[C@H]2OC)C[C@@H](O[C@@H]2C[C@H](O)[C@@H](OC(N)=O)[C@H](C)O2)[C@@H]1C (stereo not given in full) | 15 |
| C=C[C@H]1CN2CC[C@H]1C[C@H]2[C@H](OC(C)=O)c1ccnc2ccccc12 | 1.89 |
| CO[C@H]1[C@H](C)[C@@H]([C@H]2CC[C@H]([C@@H]3CC[C@H]([C@@]4(C)O[C@]5(O[C@H](C[C@@H]6O[C@](O)([C@@H](C)C(=O)O)[C@@H](C)[C@H](O[C@H]7CC[C@H](OC)[C@@H](C)O7)[C@@]6(C)OC)C[C@@H](OC)[C@H]5C)[C@H](C)[C@H]4OC)O3)O2)O[C@](C)(O)[C@@H]1C | 15.5 |
| CN1C[C@@H](CSc2ccccn2)C=C2c3cccc4[nH]cc(c34)C[C@H]21 | 4.88 |
| COc1cc2c(O[C@@H]3O[C@H](CO)[C@@H](O)[C@H](O)[C@H]3O)c3c(c(-c4ccc5c(c4)OCO5)c2cc1OC)C(=O)OC3 | 12.4 |
